# Source: the supplement of paper PMC10849652
# About 7,900 targets were measured; listed, in parts, are those with a hit and a random draw of the rest. About 0.6% of all pairs of compound and target were hits. Values without a mark were called inactive.
# Experiments:
# Assay in all cases: log2 fold change, soluble protein after heating vs DMSO (PISA); higher = thermal stabilisation; K562 cells, 10 uM, 30 min; active = over 0.2 and 3.5 SD of the protein, either way, in both replicates (recomputed)
# bafetinib = compound: Cc1ccc(NC(=O)c2ccc(CN3CC[C@H](N(C)C)C3)c(C(F)(F)F)c2)cc1Nc1nccc(-c2cncnc2)n1 [bafetinib]
# In short: (§1)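 Soluble protein was quantified by TMTpro 16plex LC-MS/MS after channel sums were equalised. It was obtained as the supernatant after 21,000xg for 90 min from pooled aliquots of K562 cells (2×10^6 cells/mL, 10 μM compound, 30 min) heated for 3 min across 48°C-58°C and extracted in PBS with 0.5% NP-40 at 4°C. Thermal stability values are relative to control samples and come from duplicates. They are given as log2 fold changes.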
# [1] = compound: Cc1cccc(CC(=O)N2CCc3c2ccc(-c2cn(C)c4ncnc(N)c24)c3F)n1
# In short: as §1
# dasatinib = compound: Cc1nc(Nc2ncc(C(=O)Nc3c(C)cccc3Cl)s2)cc(N2CCN(CCO)CC2)n1 [dasatinib]
# In short: as §1
# [2] = compound: Cn1cc(-c2ccc3c(c2)CCN3C(=O)Cc2cccc(C(F)(F)F)c2)c2c(N)ncnc21
# In short: as §1
# [3] = compound: Cn1cc(-c2ccc3nnc(C(F)(F)c4ccc5ncccc5c4)n3n2)cn1
# In short: as §1
# tipifarnib = compound: Cn1cncc1[C@@](N)(c1ccc(Cl)cc1)c1ccc2c(c1)c(-c1cccc(Cl)c1)cc(=O)n2C [tipifarnib]
# In short: as §1
# mubritinib = compound: FC(F)(F)c1ccc(/C=C/c2nc(COc3ccc(CCCCn4ccnn4)cc3)co2)cc1 [mubritinib]
# In short: as §1
# [4] = compound: NC(=O)Nc1cc(-c2cccc(F)c2)sc1C(=O)N[C@H]1CCCNC1
# In short: as §1
# [5] = compound: NC(=O)c1cnc(N[C@@H]2CCCC[C@@H]2N)nc1Nc1cccc(-n2nccn2)c1
# In short: as §1
# [6] = compound: NC1(c2ccc(-c3nc4ccn5c(=O)[nH]nc5c4cc3-c3ccccc3)cc2)CCC1
# In short: as §1
# [7] = compound: NCC(=O)Nc1ccc(-n2nc(C(F)(F)F)cc2-c2ccc3c(ccc4ccccc43)c2)cc1
# In short: as §1
# entinostat = compound: Nc1ccccc1NC(=O)c1ccc(CNC(=O)OCc2cccnc2)cc1 [entinostat]
# In short: as §1
# vorinostat = compound: O=C(CCCCCCC(=O)Nc1ccccc1)NO [vorinostat]
# In short: as §1
# silmitasertib = compound: O=C(O)c1ccc2c(c1)nc(Nc1cccc(Cl)c1)c1ccncc12 [silmitasertib]
# In short: as §1
# [8] = compound: O=C1NC(=O)C(c2cnc3ccccn23)=C1c1cn2c3c(cc(F)cc13)CN(C(=O)N1CCCCC1)CC2
# In short: as §1
# nilotinib = compound: Cc1cn(-c2cc(NC(=O)c3ccc(C)c(Nc4nccc(-c5cccnc5)n4)c3)cc(C(F)(F)F)c2)cn1 [nilotinib]
# In short: as §1
# [9] = compound: Cc1nc(Nc2n[nH]c3c2CN(C(=O)N[C@H](CN(C)C)c2ccccc2)C3(C)C)c2sccc2n1
# In short: as §1
# [10] = compound: Cc1ncc(-c2ccnc(Nc3ccc(S(C)(=O)=O)cc3)n2)n1C(C)C
# In short: as §1
# citarinostat = compound: O=C(CCCCCCNC(=O)c1cnc(N(c2ccccc2)c2ccccc2Cl)nc1)NO [citarinostat]
# In short: as §1
# [11] = compound: c1cc(OCCN2CCCCC2)cc(-c2n[nH]c3ccc(-c4nnc[nH]4)cc23)c1
# In short: as §1
# Chain of UniProt Q8TCE6 (Q8TCE6 whole entry, looked up): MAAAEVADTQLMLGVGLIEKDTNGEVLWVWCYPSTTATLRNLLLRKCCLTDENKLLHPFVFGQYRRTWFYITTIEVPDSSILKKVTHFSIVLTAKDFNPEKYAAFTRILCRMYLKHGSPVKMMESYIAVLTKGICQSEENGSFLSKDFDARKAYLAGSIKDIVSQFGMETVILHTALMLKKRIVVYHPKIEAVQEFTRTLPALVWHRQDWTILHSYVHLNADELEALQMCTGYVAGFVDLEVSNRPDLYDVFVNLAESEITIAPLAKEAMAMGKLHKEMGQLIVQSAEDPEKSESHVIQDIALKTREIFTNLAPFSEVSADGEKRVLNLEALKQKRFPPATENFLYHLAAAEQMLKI
# Chain of UniProt Q9BQI3 (Q9BQI3 whole entry, looked up): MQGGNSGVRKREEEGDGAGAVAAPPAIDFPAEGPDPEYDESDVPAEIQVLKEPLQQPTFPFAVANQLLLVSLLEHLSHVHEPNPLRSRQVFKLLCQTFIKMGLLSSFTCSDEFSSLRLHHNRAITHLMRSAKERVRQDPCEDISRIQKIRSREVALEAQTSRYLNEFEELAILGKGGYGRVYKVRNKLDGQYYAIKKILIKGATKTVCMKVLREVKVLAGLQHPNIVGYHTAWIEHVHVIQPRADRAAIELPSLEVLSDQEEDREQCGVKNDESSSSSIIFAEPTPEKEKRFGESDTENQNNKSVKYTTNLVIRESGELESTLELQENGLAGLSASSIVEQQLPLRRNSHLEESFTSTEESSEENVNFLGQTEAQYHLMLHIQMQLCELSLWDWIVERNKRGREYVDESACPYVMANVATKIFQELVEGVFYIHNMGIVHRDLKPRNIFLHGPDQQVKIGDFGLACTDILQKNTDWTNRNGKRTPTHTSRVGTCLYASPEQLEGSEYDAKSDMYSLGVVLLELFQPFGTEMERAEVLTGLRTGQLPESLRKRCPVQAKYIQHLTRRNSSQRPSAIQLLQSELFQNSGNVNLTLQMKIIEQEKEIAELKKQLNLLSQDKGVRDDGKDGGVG
# Chain of UniProt Q9NWS6 (Q9NWS6 whole entry, looked up): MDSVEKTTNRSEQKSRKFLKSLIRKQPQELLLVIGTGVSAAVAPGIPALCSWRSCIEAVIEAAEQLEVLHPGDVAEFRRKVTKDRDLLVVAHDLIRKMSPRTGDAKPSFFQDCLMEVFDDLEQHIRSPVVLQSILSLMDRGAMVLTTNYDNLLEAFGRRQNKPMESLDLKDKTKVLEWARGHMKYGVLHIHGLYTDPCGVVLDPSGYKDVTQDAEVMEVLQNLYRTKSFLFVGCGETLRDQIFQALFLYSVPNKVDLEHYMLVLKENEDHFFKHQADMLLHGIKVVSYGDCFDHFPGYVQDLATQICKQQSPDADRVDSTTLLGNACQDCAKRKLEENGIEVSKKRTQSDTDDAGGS
# Chain of UniProt Q9NSI2 (Q9NSI2 whole entry, looked up): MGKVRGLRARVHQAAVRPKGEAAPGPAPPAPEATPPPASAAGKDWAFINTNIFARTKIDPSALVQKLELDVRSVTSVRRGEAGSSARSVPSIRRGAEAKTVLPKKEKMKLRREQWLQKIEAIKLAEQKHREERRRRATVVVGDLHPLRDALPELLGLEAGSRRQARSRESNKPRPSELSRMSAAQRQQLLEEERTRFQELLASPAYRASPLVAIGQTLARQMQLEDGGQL
# Chain of UniProt Q8N612 (Q8N612 whole entry, looked up): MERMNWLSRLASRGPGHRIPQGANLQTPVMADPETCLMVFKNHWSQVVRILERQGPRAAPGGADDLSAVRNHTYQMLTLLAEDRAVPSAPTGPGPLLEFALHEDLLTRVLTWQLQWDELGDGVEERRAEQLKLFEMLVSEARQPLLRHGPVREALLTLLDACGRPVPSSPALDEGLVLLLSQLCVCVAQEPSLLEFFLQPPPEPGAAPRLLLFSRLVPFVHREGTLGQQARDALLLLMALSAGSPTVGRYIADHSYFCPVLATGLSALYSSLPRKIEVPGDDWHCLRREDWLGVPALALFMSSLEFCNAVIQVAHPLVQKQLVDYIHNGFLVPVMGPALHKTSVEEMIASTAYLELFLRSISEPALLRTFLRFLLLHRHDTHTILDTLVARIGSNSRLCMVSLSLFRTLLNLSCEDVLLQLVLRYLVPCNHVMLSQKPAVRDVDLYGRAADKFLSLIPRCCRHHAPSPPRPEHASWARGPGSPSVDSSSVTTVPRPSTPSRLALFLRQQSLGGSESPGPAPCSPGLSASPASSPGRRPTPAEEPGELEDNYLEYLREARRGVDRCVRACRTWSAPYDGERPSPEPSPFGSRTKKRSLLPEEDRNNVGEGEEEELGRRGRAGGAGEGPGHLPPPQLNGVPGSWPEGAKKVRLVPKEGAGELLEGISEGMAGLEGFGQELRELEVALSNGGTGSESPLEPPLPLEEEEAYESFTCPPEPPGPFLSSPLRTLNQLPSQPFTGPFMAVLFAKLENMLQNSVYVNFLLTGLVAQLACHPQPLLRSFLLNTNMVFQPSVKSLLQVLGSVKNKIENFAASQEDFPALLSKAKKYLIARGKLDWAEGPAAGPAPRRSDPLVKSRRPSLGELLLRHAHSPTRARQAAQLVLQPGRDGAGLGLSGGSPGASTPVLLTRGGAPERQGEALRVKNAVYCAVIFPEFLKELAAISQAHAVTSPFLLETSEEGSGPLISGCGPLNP
# Chain of UniProt Q8TAG9 (Q8TAG9 whole entry, looked up): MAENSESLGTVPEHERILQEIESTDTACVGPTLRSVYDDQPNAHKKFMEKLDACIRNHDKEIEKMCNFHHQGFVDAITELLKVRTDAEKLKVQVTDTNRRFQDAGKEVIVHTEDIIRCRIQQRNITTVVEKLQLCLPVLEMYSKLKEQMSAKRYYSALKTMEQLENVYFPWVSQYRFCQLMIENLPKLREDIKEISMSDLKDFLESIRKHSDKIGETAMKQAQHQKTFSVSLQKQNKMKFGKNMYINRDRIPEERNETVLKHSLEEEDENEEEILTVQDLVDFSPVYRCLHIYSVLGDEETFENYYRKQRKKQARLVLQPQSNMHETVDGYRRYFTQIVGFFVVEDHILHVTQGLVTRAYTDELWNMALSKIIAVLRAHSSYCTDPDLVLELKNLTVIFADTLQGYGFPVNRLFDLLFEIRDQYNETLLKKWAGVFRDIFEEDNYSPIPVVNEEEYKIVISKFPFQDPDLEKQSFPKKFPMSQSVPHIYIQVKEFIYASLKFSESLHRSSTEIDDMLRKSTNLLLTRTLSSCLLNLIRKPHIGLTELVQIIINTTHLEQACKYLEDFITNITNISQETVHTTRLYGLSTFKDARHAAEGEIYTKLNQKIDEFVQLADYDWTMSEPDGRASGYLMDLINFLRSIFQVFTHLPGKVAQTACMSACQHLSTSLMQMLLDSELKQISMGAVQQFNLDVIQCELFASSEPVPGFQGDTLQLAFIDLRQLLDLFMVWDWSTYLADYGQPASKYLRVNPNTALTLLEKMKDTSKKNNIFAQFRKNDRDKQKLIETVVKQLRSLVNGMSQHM
# Chain of UniProt P50570 (P50570 whole entry, looked up): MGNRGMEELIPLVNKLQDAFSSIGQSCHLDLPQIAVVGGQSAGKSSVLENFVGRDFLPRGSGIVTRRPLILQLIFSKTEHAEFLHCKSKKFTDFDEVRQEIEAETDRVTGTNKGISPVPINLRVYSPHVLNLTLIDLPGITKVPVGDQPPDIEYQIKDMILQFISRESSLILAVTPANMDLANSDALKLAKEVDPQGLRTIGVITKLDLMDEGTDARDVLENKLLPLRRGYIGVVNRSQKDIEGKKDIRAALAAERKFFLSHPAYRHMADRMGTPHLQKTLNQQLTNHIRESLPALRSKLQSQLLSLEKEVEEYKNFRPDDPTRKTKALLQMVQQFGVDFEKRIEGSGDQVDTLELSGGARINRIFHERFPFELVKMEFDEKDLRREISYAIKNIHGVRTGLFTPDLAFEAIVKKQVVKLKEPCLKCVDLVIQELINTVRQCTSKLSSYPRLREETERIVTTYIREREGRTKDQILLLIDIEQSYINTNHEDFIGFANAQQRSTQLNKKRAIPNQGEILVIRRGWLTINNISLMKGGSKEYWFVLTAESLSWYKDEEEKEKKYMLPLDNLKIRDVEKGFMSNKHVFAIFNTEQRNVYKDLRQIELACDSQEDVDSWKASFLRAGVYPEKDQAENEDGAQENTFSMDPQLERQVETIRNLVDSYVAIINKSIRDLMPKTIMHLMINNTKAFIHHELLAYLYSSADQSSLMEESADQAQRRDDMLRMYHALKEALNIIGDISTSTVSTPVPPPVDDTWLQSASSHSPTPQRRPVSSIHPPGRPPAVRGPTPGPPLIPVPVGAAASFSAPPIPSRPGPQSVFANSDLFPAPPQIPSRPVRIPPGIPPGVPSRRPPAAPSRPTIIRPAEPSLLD
Target,log2 fold change (bafetinib),log2 fold change [1],log2 fold change (dasatinib),log2 fold change [2],log2 fold change [3],log2 fold change (tipifarnib),log2 fold change (mubritinib),log2 fold change [4],log2 fold change [5],log2 fold change [6],log2 fold change [7],log2 fold change (entinostat),log2 fold change (vorinostat),log2 fold change (silmitasertib),log2 fold change [8],log2 fold change (nilotinib),log2 fold change [9],log2 fold change [10],log2 fold change (citarinostat),log2 fold change [11]
EIF2AK1 (UniProt Q9BQI3),-0.162,0.171,-0.068,0.19,0,-0.035,-0.025,-0.034,0.018,-0.023,0.001,0.129,-0.058,0,0.133,,,,,
DNM2 isoform 4 (UniProt P50570),0.154,0.062,-0.007,0.006,0.005,,0.108,-0.033,,-0.318,,0.342,-0.068,0.116,0.19,-0.006,0.047,-0.047,-0.113,0.06
EXOC6 (UniProt Q8TAG9),-0.013,0.036,-0.22,0.042,0.028,-0.076,0.07,-0.052,-0.091,-0.258,-0.078,0.045,0.324 (active),0.049,0.03,-0.013,-0.196,-0.013,0.023,0.007
FAM207A (UniProt Q9NSI2),0.002,0.076,0.006,,-0.127,0.003,-0.238,-0.005,0.076,-0.165,-0.042,0.052,0.015,0.356,0.099,-0.071,-0.087,-0.059,0.106,-0.117
CTSB (UniProt P07858),-0.842 (active),-0.038,-0.008,0.014,0.033,0.008,-0.007,-0.013,-0.043,-0.283 (active),0.005,-0.047,0.016,0.002,-0.067,0.001,-0.028,-0.029,-0.015,-0.07
FAM160A2 isoform 2 (UniProt Q8N612),-0.208,-0.145,-0.186,-0.083,0.046,,0.093,,,0.158,-0.26,,-0.009,0.057,0.026,-0.085,0.192,-0.101,-0.154,0.068
DENND10 (UniProt Q8TCE6),0.033,,-0.129,-0.131,-0.064,0.034,0.077,0.018,0,-0.089,-0.069,-0.076,,0.037,0.073,-0.266,-0.032,-0.353,0.07,0.054
DOCK8 (UniProt Q8NF50),-0.076,-0.055,0.052,-0.14,-0.067,,0.021,-0.088,0.073,0.461,0.036,0.079,0.031,0.254,-0.12,0.069,-0.057,-0.126,0.064,0.07
FAM118A (UniProt Q9NWS6),-0.076,0,-0.314,-0.019,0.135,-0.128,0.043,0.052,-0.129,-0.351,0.015,0.149,0.054,0.166,-0.088,-0.092,-0.216,-0.039,-0.289,0.322
